One assay relates to CDKL5. More on the design: species or system human, MV4-11 + K-562 + COLO205 + SK-N-BE2 + OVCAR-8. As to conditions: read-out: apparent Kd, compound concentrations: 100 nM and 1000 nM (sheet 'Samples'), n = 1.
Another assay deals with CLK1. More on the design: species or system human, MV4-11 + K-562 + COLO205 + SK-N-BE2 + OVCAR-8. As to conditions: read-out: apparent Kd, compound concentrations: 100 nM and 1000 nM (sheet 'Samples'), n = 1.
The subject of the next assay is CLK4. Details: species or system human, MV4-11 + K-562 + COLO205 + SK-N-BE2 + OVCAR-8. The conditions noted are these: read-out: apparent Kd, compound concentrations: 100 nM and 1000 nM (sheet 'Samples'), n = 1.
Another assay deals with ERN2. Details: species or system human, MV4-11 + K-562 + COLO205 + SK-N-BE2 + OVCAR-8. The conditions noted are these: read-out: apparent Kd; compound concentrations: 100 nM and 1000 nM (sheet 'Samples'), CATDS: 0.122228474485695; n = 1.
In another assay the test system is GSK3A. More on the design: species or system human, MV4-11 + K-562 + COLO205 + SK-N-BE2 + OVCAR-8. As to conditions: read-out: apparent Kd, compound concentrations: 100 nM and 1000 nM (sheet 'Samples'), n = 1.
A further assay has as its system GSK3B. More on the design: species or system human, MV4-11 + K-562 + COLO205 + SK-N-BE2 + OVCAR-8. The conditions noted are these: read-out: apparent Kd, compound concentrations: 100 nM and 1000 nM (sheet 'Samples'), n = 1.
The next assay relates to PAK4. Details: species or system human, MV4-11 + K-562 + COLO205 + SK-N-BE2 + OVCAR-8. The conditions noted are these: read-out: apparent Kd; compound concentrations: 100 nM and 1000 nM (sheet 'Samples'), CATDS: 0.121686694160256; n = 1.
For a further assay, the target named is Q6ZSR9 (human, UniProt Q6ZSR9). More on the design: species or system MV4-11 + K-562 + COLO205 + SK-N-BE2 + OVCAR-8. As to conditions: read-out: apparent Kd; compound concentrations: 100 nM and 1000 nM (sheet 'Samples'), CATDS: 0.110463614954163; n = 1.
Sequence of Q6ZSR9 (Q6ZSR9 whole entry, looked up): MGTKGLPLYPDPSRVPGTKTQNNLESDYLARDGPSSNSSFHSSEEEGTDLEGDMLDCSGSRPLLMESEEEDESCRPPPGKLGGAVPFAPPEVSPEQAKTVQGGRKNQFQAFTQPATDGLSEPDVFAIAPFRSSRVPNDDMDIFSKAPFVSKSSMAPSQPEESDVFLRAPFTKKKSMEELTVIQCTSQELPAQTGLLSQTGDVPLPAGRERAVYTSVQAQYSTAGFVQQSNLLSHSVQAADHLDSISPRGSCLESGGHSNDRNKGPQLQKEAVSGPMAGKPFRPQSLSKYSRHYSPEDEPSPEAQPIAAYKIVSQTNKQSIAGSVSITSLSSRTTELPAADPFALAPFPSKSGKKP
The subject of another assay is ERBB3. Details: species or system human, MV4-11 + K-562 + COLO205 + SK-N-BE2 + OVCAR-8. As to conditions: read-out: apparent Kd; compound concentrations: 100 nM and 1000 nM (sheet 'Samples'), CATDS: 0.345701208148325; n = 1.
For a further assay, the system named is MYLK3. More on the design: species or system human, MV4-11 + K-562 + COLO205 + SK-N-BE2 + OVCAR-8. As to conditions: read-out: apparent Kd; compound concentrations: 100 nM and 1000 nM (sheet 'Samples'), CATDS: 0.366305815038865; n = 1.
In a further assay the test system is CDK7. Details: species or system human, MV4-11 + K-562 + COLO205 + SK-N-BE2 + OVCAR-8. The conditions noted are these: read-out: apparent Kd; compound concentrations: 100 nM and 1000 nM (sheet 'Samples'), CATDS: 5.1614283275692202E-2; n = 1.
Another assay concerns CDK9. More on the design: species or system human, MV4-11 + K-562 + COLO205 + SK-N-BE2 + OVCAR-8. As to conditions: read-out: apparent Kd; compound concentrations: 100 nM and 1000 nM (sheet 'Samples'), CATDS: 7.5250343499568897E-2; n = 1.
The test system of the next assay is DYRK1A. Details: species or system human, MV4-11 + K-562 + COLO205 + SK-N-BE2 + OVCAR-8. The conditions noted are these: read-out: apparent Kd; compound concentrations: 100 nM and 1000 nM (sheet 'Samples'), CATDS: 5.4131433130879598E-2; n = 1.
The subject of another assay is ERCC2. More on the design: species or system human, MV4-11 + K-562 + COLO205 + SK-N-BE2 + OVCAR-8. As to conditions: read-out: apparent Kd; compound concentrations: 100 nM and 1000 nM (sheet 'Samples'), CATDS: 5.1102609842245399E-2; n = 1.
A further assay has as its system FLT3. More on the design: species or system human, MV4-11 + K-562 + COLO205 + SK-N-BE2 + OVCAR-8. The conditions noted are these: read-out: apparent Kd; compound concentrations: 100 nM and 1000 nM (sheet 'Samples'), CATDS: 7.2287914746840001E-2; n = 1.
A further assay deals with ICK. Details: species or system human, MV4-11 + K-562 + COLO205 + SK-N-BE2 + OVCAR-8. As to conditions: read-out: apparent Kd; compound concentrations: 100 nM and 1000 nM (sheet 'Samples'), CATDS: 7.1869443211344197E-2; n = 1.
The subject of another assay is PIP4K2C. Details: species or system human, MV4-11 + K-562 + COLO205 + SK-N-BE2 + OVCAR-8. The conditions noted are these: read-out: apparent Kd; compound concentrations: 100 nM and 1000 nM (sheet 'Samples'), CATDS: 4.9119421247087701E-2; n = 1.
For another assay, the system named is TGFBR2. Details: species or system human, MV4-11 + K-562 + COLO205 + SK-N-BE2 + OVCAR-8. As to conditions: read-out: apparent Kd; compound concentrations: 100 nM and 1000 nM (sheet 'Samples'), CATDS: 0.19336486168442599; n = 1.

Potency estimated from few doses data for three molecules are collected here from PMC11062922 (Nature Chemical Biology, 2023).

Where two headings read alike, the source gives them in different places.

In the case of `Cn1cc(C2=C(c3cn(C)c4c([N+](=O)[O-])cccc34)C(=O)NC2=O)c2ccccc21` [RO0317452-000], the potency estimated from few doses in the assay on CDKL5 (CATDS: 0.10582240505262699) is 2010 nM; in the assay with CLK1 (CATDS: 0.119262646968794), 1520 nM; in the assay with CLK4 (CATDS: 0.13099506977266501), 1260 nM; in the assay with ERN2 it was 1450 nM; with GSK3A (CATDS: 0.15449009445540701), 933 nM; in the assay with GSK3B (CATDS: 0.15136404639572901), 967 nM. Moreover, the values for the potency estimated from few doses in the assay with PAK4 and with Q6ZSR9 were 1460 nM and 1810 nM, respectively.

For `COc1cccc(-n2ncc3c(N/N=C/c4ccc(F)cc4)ncnc32)c1` [GW817396X], the potency estimated from few doses in the assay on CDKL5 (CATDS: 0.29608844643475601) was 2110 nM; in the assay on ERBB3 it was 1520 nM; in the assay with MYLK3, 1360 nM.

As for `FC(F)(F)c1cc(Br)cc(Nc2nccc(-c3cnn4ncccc34)n2)c1` [GW810578X], the potency estimated from few doses is 1740 nM in the assay with CDK7; 461 nM with CDK9; 127 nM in the assay with CDKL5 (CATDS: 0.13413982703885399); 72.6 nM in the assay with CLK1 (CATDS: 0.18636177679303401); 82 nM in the assay with CLK4 (CATDS: 0.17259551294748199); 1410 nM in the assay on DYRK1A. The potency estimated from few doses in the assay with ERCC2 was 1830 nM; in the assay on FLT3, 516 nM; in the assay with GSK3A (CATDS: 6.4716553061548596E-2), 724 nM; with GSK3B (CATDS: 9.1324175022244006E-2) it was 282 nM; in the assay with ICK, 525 nM; in the assay on PIP4K2C, 2250 nM. Besides, in the assay with TGFBR2, the potency estimated from few doses is 68.5 nM.
